Experimental data published in PubChem BioAssay AID488895 (Broad Institute, 2010).
Out of some 340,000 compounds screened, about 120 (0.035%) were called active. The sample holds actives, similar compounds and a random draw of the others, so the mix is not that of the screen.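 How the source made its calls: active means mean replicate inhibition at least 50% and at least half of replicates individually reaching 50%; inconclusive means only one of the two criteria met; inactive means neither criterion met.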

experiment: E. coli Tat export inhibitors, primary screen, MC4100, TorA-mCherry reporter, fluorescence, single point (AID 488895); settings: at 10 µM, hits give high values;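 further: exported cargo escapes ClpAP degradation while cytoplasmic cargo is degraded and loses fluorescence; 0% = median of neutral control wells and 100% = median of NaSCN control wells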

Compound | inhibition
CC(C)CC(O)C1CCN(C(=O)CCc2nnc(-c3ccc4c(c3)OCO4)o2)CC1 (stereo unspecified) | -2.64% (inactive)
CCC(C)Sc1nc(C)nc2c1c(=O)n(C)c(=O)n2C (stereo unspecified) | -2.92% (inactive)
COc1ccccc1NC(=O)c1cc(N2C(=O)C3C4CCC(C4)C3C2=O)ccc1Cl (stereo unspecified) | -14.7% (inactive)
c1ccc2c(-c3nn4nnnc4c4ccccc34)cccc2c1 | 13.5% (inactive)
COCC(=O)N1CCc2ccc(NC(=O)c3ccccc3Cl)cc2C1 | -8.59% (inactive)
COc1ccccc1N(CCOc1ccccc1)S(=O)(=O)c1ccccc1 | 10% (inactive)
COc1cccc(-c2ccc(SCC(=O)N3CCN(c4ccccc4)CC3)nn2)c1 | 2.75% (inactive)
CC(=O)NC(C(=O)NCC(N)=O)C(C)C (stereo unspecified) | -5.64% (inactive)
CC(C)(C)c1ccc(/C=C/C(=O)NC2CCS(=O)(=O)C2)cc1 (stereo unspecified) | 0.013% (inactive)
CN(C)[C@@H]1C(=O)C(C(N)=O)=C(O)[C@@]2(O)C(=O)C3=C(O)c4c(O)ccc(Cl)c4[C@@H](O)[C@H]3C[C@@H]12 | 151% (active)
COc1ccc(N(CC(=O)NCc2ccc(F)cc2)C(=O)CCC(=O)Nc2nccs2)cc1 | 2.29% (inactive)
O=C(CN1CCN(S(=O)(=O)c2ccc(F)cc2)CC1)NC1CC1 | 2.17% (inactive)
CCCn1c(C)cc(/C=C(\C#N)C(=O)OCC(=O)N(C)c2c(N)n(Cc3ccccc3)c(=O)[nH]c2=O)c1C | 11% (inactive)
Cc1nc(C(=O)N2CCCC(C(=O)c3ccc(Cl)cc3)C2)cs1 (stereo unspecified) | 0.604% (inactive)
Cn1cc(CN2CCCCC2c2ccccn2)c(-c2ccc3c(c2)OCCO3)n1 (stereo unspecified) | 3% (inactive)
C=CCn1c(SCc2c(C(=O)OC)sc(N)c2C(=O)OC)nnc1-c1ccc(Cl)cc1 | 0.305% (inactive)
COC(=O)c1cc(NC(=O)CC2C(=O)NCCN2C(=O)c2ccc(F)cc2)cc(C(=O)OC)c1 (stereo unspecified) | -6.39% (inactive)
CC1Cc2ccccc2N1C1=CC(=O)CC(C)(C)C1 (stereo unspecified) | -0.619% (inactive)
CCCCNC(=O)c1cn(CC)c2cc(N3CCN(C(=O)c4ccco4)CC3)c(F)cc2c1=O | -4.43% (inactive)
CC1(C)CC(=O)C(N=Nc2c(F)cccc2F)=C(O)C1 | -8.43% (inactive)
COCCN1C(=O)C(=O)/C(=C(/O)c2ccc(S(=O)(=O)N3CCCCC3)cc2)C1c1ccc(OC)c(OC)c1 (stereo unspecified) | -4.83% (inactive)
COc1c(N2CCN(C(=S)Nc3ccccc3F)C(C)C2)c(F)cc2c(=O)c(C(=O)O)cn(C3CC3)c12 (stereo unspecified) | 91.3% (active)
COc1cc(NS(=O)(=O)c2ccc(NC(=O)c3ccc([N+](=O)[O-])cc3)cc2)ncn1 | -6.48% (inactive)
Cc1nc2ccc(C(=O)N3CCSCC3)cc2s1 | -5.07% (inactive)
COc1ccc(NC(=O)CSc2nc(NS(=O)(=O)c3ccc(C)cc3)cc(=O)[nH]2)cc1 | 0.509% (inactive)
CC1(C)CC(=O)C(CC(=O)N2CCC(Cc3ccccc3)CC2)C(=O)C1 | 3.6% (inactive)
